Only some compounds are listed: those with a hit (about 21% of all), similar ones and a draw of the others.
Pf growth 96h – Primary qHTS for delayed death inhibitors of the malarial parasite plastid, 96 hour incubation. P. falciparum luciferase reporter growth, 96 h. Potency, µM (titrated, usually from 28.7 µM), for inactives: top-dose activity change, negative = inhibition, usual class: inhibitors. 6.9% of 320,000 active. AID 504834, 2011; further: potency means the concentration at half of the fitted maximal effect; on the % scale 0 is the no-effect control and ±100 the full control effect
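Two parasite generations (96 h, 37 C, 5% CO2) of compound exposure in infected erythrocytes (0.05% parasitemia, 2% hematocrit). Luciferase-reporter P. falciparum; decreased luminescence indicates inhibited growth, aimed at apicoplast-acting delayed death.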
NS1 inh – qHTS Assay for Inhibitors of Influenza NS1 Protein Function. Potency, µM (highest dose often 46.1 µM), for the others: at the highest dose activity, positive = more growth. 0.4% of 270,000 active. AID 2326, 2010; calls by dose curve; further: potency means the concentration at half of the fitted maximal effect; actives are rising curves; nearly all actives have a fitted effect of over 50% in size
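A cell-based growth assay was used: compounds that relieve NS1-induced slow growth of budding yeast raise OD600. Assay medium was yeast nitrogen base with ammonium sulphate and -URA supplement, pH 6.0, with 2% galactose.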
Shiga inhibitor – A qHTS for Small Molecule Inhibitors of Shiga Toxin. Vero cells, Shiga toxin protein synthesis inhibition reporter. inhibition, % at 38.7 µM. 9.2% of 290,000 active. AID 2315, 2010; in the data active means inhibition mostly above about 28%, no sharp cut-off; inactive means mostly below about 43%; further: 0% is about no effect
CHX counter – Cycloheximide Counterscreen for Small Molecule Inhibitors of Shiga Toxin; 12% of 300,000 active; max response, %; cell reporter, cycloheximide protein synthesis inhibition counterscreen; in the data active means max response mostly above about 13%, no sharp cut-off; inactive means mostly below about 14%; further: read at 38.3 µM for the half of the compounds with a filed dose; 0% is about no effect
Sm TGR inh – qHTS Assay for the Inhibitors of Schistosoma Mansoni Peroxiredoxins; Potency, µM (highest dose often 114 µM), without a hit: at the top dose activity change, negative = inhibition, most hits filed as inhibitors; purified TGR, DTNB reduction, TNB absorbance 405 nm; 3% of 360,000 active; further: potency means the concentration at half of the fitted maximal effect; on the % scale 0 is the no-effect control and ±100 the full control effect; nearly all actives have a fitted effect of over 60% in size
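First, TGR (20 nM dispensed) and NADPH were mixed with compound. Second, a 15 min room-temperature incubation followed. Third, further NADPH and then DTNB were added to start the reaction. Finally, TNB absorbance was monitored kinetically.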
Pf growth 48h – Primary qHTS for delayed death inhibitors of the malarial parasite plastid, 48 hour incubation; P. falciparum luciferase growth in erythrocytes, 48 h; Potency, µM (doses to about 28.7 µM), inactives show top-dose activity change, negative = inhibition, most hits filed as inhibitors; 5.9% of 310,000 active; further: potency means the concentration at half of the fitted maximal effect; on the % scale 0 is the no-effect control and ±100 the full control effect
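A one-generation exposure of luciferase-tagged malaria parasites in RPMI 1640/Albumax erythrocyte culture, 37 C and 5% CO2. Inhibition is inferred from decreased luminescence after adding detection reagent.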
The depositor's hits bear a star; i = inactive; ? = inconclusive; . = not tested or not shown; [ ] = another dose, or the depositor's remark. Unless noted, the call rests on the fitted dose curve; in most records, active means well fitted curve in the direction sought with a large enough effect; inconclusive means small, poorly fitted or top-dose-only effect, or another doubt; inactive means no such curve, though single readings can be large; an effect the other way counts as inactive or inconclusive.

SMILES	Pf growth 96h	NS1 inh	Shiga inhibitor	CHX counter	Sm TGR inh	Pf growth 48h
N#Cc1cnc(Oc2ccc(Cl)cc2)nc1N	33%	2%	27	19*	1%	41%
Cc1cc2cc(CN(CCCO)S(=O)(=O)c3cccc4nsnc34)c(=O)[nH]c2cc1C	-6%	-6%	-2	1	-8%	9.3µM*
Cn1c2ccccc2c2cc(C(=O)NNC(=O)CCl)sc21	9.3µM*	.	-7	7	40µM*	?
Cc1ccccc1CNC(=O)CCSCc1cnn(-c2ccccc2)c1-n1cccc1	.	.	.	.	-5%	.
COC(C[C@@H](O)C[C@H](O)COCc1ccccc1)OC	60%	-1%	-8	-11	-1%	46%
O=C(COc1ccccc1Cl)NCc1ccncc1	6%	-3%	77	32*	8%	-7%
COc1ccc(CCNC(=O)C2CCCN(c3nc4c(C)cc(C)cc4s3)C2)cc1OC (stereo unspecified)	.	.	.	.	1%	.
CCOc1ccc(C(O)(CCC(C)C)C(CN2CCOCC2)c2ccccc2)cc1 (stereo unspecified)	12%	-11%	-6	-3	1%	7.4µM*
COc1ccc(-c2nc(C#N)c(NCc3ccco3)o2)cc1	39%	-3%	73*	28*	-1%	110%
Cc1ccc(-c2nnn(CCC(=O)N3CCCCC3C)n2)cc1 (stereo unspecified)	?	-53%	73*	17*	6%	50%
CN1CCN(C(c2ccccc2)c2sc3nc(-c4ccco4)nn3c2O)CC1 (stereo unspecified)	.	.	.	.	12%	.
Cc1cccc(C)c1NC(=O)C1c2cccc[n+]2CC(=O)N1Cc1ccc2c(c1)OCO2 (stereo unspecified)	44%	.	-7	0	-13%	-6%
O=C(Nc1ccccc1C(=O)NCCCN1CCOCC1)c1ccccc1	11%	2%	5	-1	-10%	-5%
C1=C(c2cccc3ccccc23)N2CCN=C2S1	13µM*	-2%	46	-4	5%	?
COc1cccc(CN2CCC(CO)(CC3CCCCO3)CC2)c1 (stereo unspecified)	9.3µM*	6%	-11	2	10%	-20%
Cc1cc(S(=O)(=O)N2CCCCC2CCNC(=O)C(=O)NCc2cccnc2)ccc1F (stereo unspecified)	13µM*	.	.	.	-8%	?
O=C(c1cc(C(=O)NCCc2ccccc2)c(=O)n(CCc2ccccc2)c1)c1cc(Cl)ccc1O	0.41µM*	17%	-4	-5	1%	0.83µM*
COc1ccc(/C(O)=C/C(=O)C(=O)Nc2c(C)n(C)n(-c3ccccc3)c2=O)cc1	7.4µM*	1%	-9	-3	32%	26%
Cc1ccc2cc(CN(Cc3ccco3)C(=O)c3ccccc3)c(=O)[nH]c2c1C	-10%	-33%	19	-3	-3%	-15%
O=c1oc2ccccc2c(N2CCN(c3ccccc3F)CC2)c1CN1CCCC1	.	.	.	.	-5%	.
COC(=O)c1c(-c2cccnc2)csc1NC(=O)c1cc(C)on1	.	-12%	83*	63*	-1%	-52%
CCOc1cc(/C=C(\C#N)C(=O)Nc2ccc(S(N)(=O)=O)cc2)ccc1OCCN1CCOCC1	3%	4%	-6	-1	?	2%
COc1cccc(-c2nc3ccccc3s2)c1	i	-10%	74*	38*	-4%	.
Cc1ccc(OCCn2ncc3ccccc3c2=O)c(C)c1	-23%	-9%	26	15*	2%	-22%
O=C(Nc1ccc2c(c1)OCO2)N1CCCC1	24%	.	55*	9	-2%	-4%[5.75 µM]
SMILES	Pf growth 96h	NS1 inh	Shiga inhibitor	CHX counter	Sm TGR inh	Pf growth 48h
CC(C)N(C(=O)Cn1cc(SCC(=O)Nc2ccccc2F)c2ccccc21)C(C)C	.	.	.	.	8%	.
Cc1cc2c(cc1NC(=O)c1ccccc1Cl)n(C)c(=O)c(=O)n2C	.	.	.	.	1%	.
Clc1ccc(/C=N\Nc2ccccc2)cc1	?	-7%	27*	12	?	-3%
CN(C)C1=NC(=O)/C(=C/c2ccc(-c3ccc(S(N)(=O)=O)cc3)o2)S1	-12%	7%	-7	-4	32µM*	7%
CCc1c(C)sc2c1CCN(Cc1cccc(F)c1)C2c1ccccc1 (stereo unspecified)	.	.	.	.	-5%	.
Cc1ccc(C(=O)N2CCN(c3cccc(Cl)c3)CC2)cc1C	.	-78%	-2	17	0%	10%
O=S(=O)(O)c1cccc2c(N=Nc3ccc(O)c4ncccc34)cccc12	-17%	7%	-4	1	-31%	?
COc1ccc(Cn2c(C)c(C)c(C#N)c2NC(=O)Nc2ccc(Cl)cc2)cc1	?	15%	14	-3	-14%	?
O=C(c1ccc([N+](=O)[O-])o1)N1CCN(c2nc3ccc(F)cc3s2)CC1	1.2µM*	.	.	.	-2%	2.3µM*

Bioassay records (PubChem)
